This passage reports composite z-score and z-score results from PubChem BioAssay.

The structures appear in SMILES notation. The source made the active and inactive calls.

Assay [1] concerns Plasmodium falciparum Sir2 (PF13_0152, Sir2A). In words: Plasmodium falciparum Sir2A binding compounds – biochemical, small-molecule microarray, 635 nm fluorescence, primary screen (AID 1098).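 Note: score merges spot fluorescence intensity with its signal-to-noise ratio.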 As to conditions: fluorescence 635 nm, higher = more signal.
Assay [2] in a line: probe aDKK1 binding to arrayed compounds – biochemical, biotinylated probe, 635/667 nm fluorescence, primary screen (AID 1099).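 Note: score merges 667nm spot fluorescence with signal to noise across triplicate slides.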 The following applies: small-molecule microarray, higher = more signal.
A short description of assay [3]: probe aCHRDL2 binding to arrayed compounds – biochemical, biotinylated probe, 635/667 nm fluorescence, primary screen (AID 1100). The following applies: small-molecule microarray, higher = more signal.
A short description of assay [4]: change in splice reporter luminescence, either direction, cell-based, HEK293, spliceosome inhibition project, primary screen (AID 1101).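 Note: HEK293 cells carrying a splicing-competent luciferase reporter gene; test concentration not given here.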 As to conditions: HEK293 splicing luciferase reporter, 24 h, higher = more signal, called active from +8 up or from −8 down. A general note: A reporter such as luciferase makes a cellular process visible.
In assay [5] the target is Fibroblast growth factor 10 (Homo sapiens) (UniProt O15520). In words: compounds binding fibroblast growth factor 10 – biochemical, small-molecule microarray, 635 nm fluorescence, primary screen (AID 1102). As to conditions: FGF10 binding, fluorescence 635 nm, higher = more signal.
Sequence of Fibroblast growth factor 10 (Homo sapiens) (O15520 whole entry, looked up): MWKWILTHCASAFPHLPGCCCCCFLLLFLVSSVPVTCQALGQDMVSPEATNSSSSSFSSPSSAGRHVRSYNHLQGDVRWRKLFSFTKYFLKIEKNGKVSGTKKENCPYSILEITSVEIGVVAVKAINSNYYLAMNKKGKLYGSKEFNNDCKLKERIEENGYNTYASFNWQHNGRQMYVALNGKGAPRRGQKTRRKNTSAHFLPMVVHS
Assay [6] deals with glycogen synthase kinase-3 (GSK3A per assay name; protocol says GSK3B). The assay can be described thus: compounds binding glycogen synthase kinase-3 – biochemical, small-molecule microarray, 635 nm fluorescence, GSK3A, primary screen (AID 1103). Note: the record names both GSK3A and GSK3B. The following applies: fluorescence 635 nm, higher = more signal.
The target of assay [7] is Epidermal growth factor receptor (Homo sapiens) (UniProt P00533). In words: compounds binding epidermal growth factor receptor – biochemical, small-molecule microarray, 635 nm fluorescence, primary screen (AID 1104).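 Note: score merges 667 nm emission intensity with spot signal to noise over triplicate slides.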 As to conditions: EGFR binding, higher = more signal.
Sequence of Epidermal growth factor receptor (Homo sapiens) (P00533 whole entry, looked up): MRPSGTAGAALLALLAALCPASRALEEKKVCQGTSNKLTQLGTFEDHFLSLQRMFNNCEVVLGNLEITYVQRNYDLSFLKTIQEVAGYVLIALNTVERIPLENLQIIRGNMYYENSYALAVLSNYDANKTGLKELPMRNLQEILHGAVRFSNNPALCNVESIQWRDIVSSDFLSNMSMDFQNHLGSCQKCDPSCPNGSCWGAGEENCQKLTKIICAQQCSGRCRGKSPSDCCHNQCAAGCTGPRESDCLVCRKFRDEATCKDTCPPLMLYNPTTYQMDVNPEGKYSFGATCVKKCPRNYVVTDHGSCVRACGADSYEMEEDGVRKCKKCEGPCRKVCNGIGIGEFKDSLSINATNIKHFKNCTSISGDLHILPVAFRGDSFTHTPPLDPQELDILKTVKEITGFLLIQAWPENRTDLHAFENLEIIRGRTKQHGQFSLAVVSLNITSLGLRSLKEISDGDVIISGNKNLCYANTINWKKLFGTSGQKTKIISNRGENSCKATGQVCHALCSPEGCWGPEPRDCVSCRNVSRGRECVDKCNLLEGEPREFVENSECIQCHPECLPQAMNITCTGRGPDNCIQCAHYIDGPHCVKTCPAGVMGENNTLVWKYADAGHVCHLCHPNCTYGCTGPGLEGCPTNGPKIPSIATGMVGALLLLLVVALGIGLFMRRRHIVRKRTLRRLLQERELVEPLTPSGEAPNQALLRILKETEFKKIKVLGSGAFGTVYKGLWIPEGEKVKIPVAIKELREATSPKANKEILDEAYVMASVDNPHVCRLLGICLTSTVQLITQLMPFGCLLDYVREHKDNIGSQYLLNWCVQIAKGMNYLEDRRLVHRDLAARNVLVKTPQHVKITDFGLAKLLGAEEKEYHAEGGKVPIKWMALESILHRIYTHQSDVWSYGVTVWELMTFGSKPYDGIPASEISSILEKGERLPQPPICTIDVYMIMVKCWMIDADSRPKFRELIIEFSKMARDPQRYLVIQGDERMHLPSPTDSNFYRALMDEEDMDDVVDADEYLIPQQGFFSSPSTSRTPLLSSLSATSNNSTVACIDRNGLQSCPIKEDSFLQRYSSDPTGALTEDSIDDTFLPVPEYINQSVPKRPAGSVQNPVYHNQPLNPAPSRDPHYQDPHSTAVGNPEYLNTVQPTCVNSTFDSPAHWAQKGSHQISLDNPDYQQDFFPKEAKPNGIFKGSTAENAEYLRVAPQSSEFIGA
Assay [8] addresses Follistatin-related protein 3 (Homo sapiens) (UniProt O95633). In words: compounds binding follistatin-related protein 3 – biochemical, small-molecule microarray, 635 nm fluorescence, primary screen (AID 1105).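 Note: score merges emission near 667 nm and signal to noise per printed spot across three slides.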 As to conditions: FSTL3 binding, higher = more signal.
Assay [9] concerns the target Dickkopf-related protein 1 (Homo sapiens) (UniProt O94907). The assay can be described thus: small molecules binding DKK1 protein – biochemical, small-molecule microarray, 635 nm fluorescence scan, primary screen (AID 1106).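 Note: score merges emission near 667 nm with signal to noise over three replicate slides.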 As to conditions: higher = more signal.
For assay [10], the system named is Inhibin beta A chain (activin A). The assay can be described thus: small molecules binding activin A – biochemical, small-molecule microarray, 635 nm fluorescence scan, primary screen (AID 1107).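 Note: mouse activin A protein probed at 4.33 µg/mL on printed slides; score merges bound-protein fluorescence near 667 nm with spot signal-to-noise.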 As to conditions: INHBA, higher = more signal.
Assay [11] concerns Human papillomavirus type 1a protein E7 (residues 44-93). The assay can be described thus: small molecules binding HPV E7 44-93 – biochemical, small-molecule microarray, residues 44-93, 635 nm fluorescence, primary screen (AID 1108).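 Note: E7 fragment applied at 1 µg/mL in TBST for 1 h at 4 C; score combines spot fluorescence with its signal to noise ratio.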 As to conditions: fluorescence 635 nm, higher = more signal.
A short description of assay [12]: hepatitis C replication reporter changes, two-sided – Huh7 cells, luciferase reporter, HCV replication inhibitor project, primary screen (AID 1109).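 Note: huh7 hepatoma cells harbouring a luciferase neomycin HCV replicon reporter; luciferase luminescence as measure of HCV replicon replication; test concentration not given here.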 As to conditions: Huh7 HCV replicon luciferase reporter, 48 h; higher = more signal.
The target of assay [13] is Left-right determination factor 2 (Homo sapiens) (UniProt O00292). The assay can be described thus: small molecules binding LEFTY2 protein – biochemical, small-molecule microarray, 635 nm fluorescence scan, primary screen (AID 1110). The following applies: higher = more signal.
Sequence of Left-right determination factor 2 (Homo sapiens) (O00292 whole entry, looked up): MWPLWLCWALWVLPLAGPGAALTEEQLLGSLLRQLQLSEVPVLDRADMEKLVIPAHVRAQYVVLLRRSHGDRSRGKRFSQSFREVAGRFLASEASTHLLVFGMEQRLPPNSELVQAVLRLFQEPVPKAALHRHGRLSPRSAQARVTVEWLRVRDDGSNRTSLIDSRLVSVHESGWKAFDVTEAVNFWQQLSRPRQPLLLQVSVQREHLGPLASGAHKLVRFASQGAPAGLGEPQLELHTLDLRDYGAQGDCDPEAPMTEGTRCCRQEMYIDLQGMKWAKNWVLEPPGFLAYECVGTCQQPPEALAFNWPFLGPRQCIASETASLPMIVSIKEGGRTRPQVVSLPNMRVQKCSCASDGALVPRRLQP
Assay [14] has as its target Calmodulin-1 (Homo sapiens) (UniProt P0DP23). The assay can be described thus: small molecules binding calmodulin-1 with EGTA – biochemical, small-molecule microarray, Cy5-labelled CALM1, profiling panel (AID 1111).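 Note: labelled calmodulin applied in Tris saline Tween buffer holding calcium plus EGTA and DTT.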 As to conditions: Cy5-CALM1 binding fluorescence, higher = more signal.
Assay [15] has the same target. The assay can be described thus: small molecules binding Ca-loaded calmodulin-1 – biochemical, small-molecule microarray, Cy5-labelled CALM1, plus calcium, artefact control for SMM control-protein annotation, profiling panel (AID 1112).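 Note: score merges spot fluorescence with signal to noise from triplicate slides.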 As to conditions: Cy5-CALM1 binding fluorescence, higher = more signal.
A short description of assay [16]: probe aWnt5a binding to arrayed compounds – biochemical, biotinylated probe, 635/667 nm fluorescence, primary screen (AID 1113).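 Note: score merges 667 nm fluorescence intensity with signal-to-noise per printed feature.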 As to conditions: small-molecule microarray, higher = more signal.
The nature of assay [17]: probe aShh binding to arrayed compounds – biochemical, biotinylated probe, 635/667 nm fluorescence, primary screen (AID 1114).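 Note: probe is biotin-labelled aShh protein from a stem cell growth factor screen; measures binding of labelled protein to compounds printed on the slide; score merges feature fluorescence at 667 nm with signal-to-noise.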 The following applies: small-molecule microarray, higher = more signal.
A short description of assay [18]: probe aNog binding to arrayed compounds – biochemical, biotinylated probe, 635/667 nm fluorescence, primary screen (AID 1115).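 Note: probe is biotinylated aNog protein used at 0.15 µg/mL for 1 h at 4 C; z-score combines 667 nm fluorescence of each spot with its signal to noise.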 As to conditions: small-molecule microarray, higher = more signal.
Assay [19] deals with Torsin-1A-interacting protein 1 (Homo sapiens) (UniProt Q5JTV8). The assay can be described thus: compound microarray binding of lysate hLAP1 – cell lysate, small-molecule microarray, COS7 lysate, 635/667 nm fluorescence, primary screen (AID 1116). The following applies: 635 nm fluorescence, higher = more signal.
Sequence of Torsin-1A-interacting protein 1 (Homo sapiens) (Q5JTV8 whole entry, looked up): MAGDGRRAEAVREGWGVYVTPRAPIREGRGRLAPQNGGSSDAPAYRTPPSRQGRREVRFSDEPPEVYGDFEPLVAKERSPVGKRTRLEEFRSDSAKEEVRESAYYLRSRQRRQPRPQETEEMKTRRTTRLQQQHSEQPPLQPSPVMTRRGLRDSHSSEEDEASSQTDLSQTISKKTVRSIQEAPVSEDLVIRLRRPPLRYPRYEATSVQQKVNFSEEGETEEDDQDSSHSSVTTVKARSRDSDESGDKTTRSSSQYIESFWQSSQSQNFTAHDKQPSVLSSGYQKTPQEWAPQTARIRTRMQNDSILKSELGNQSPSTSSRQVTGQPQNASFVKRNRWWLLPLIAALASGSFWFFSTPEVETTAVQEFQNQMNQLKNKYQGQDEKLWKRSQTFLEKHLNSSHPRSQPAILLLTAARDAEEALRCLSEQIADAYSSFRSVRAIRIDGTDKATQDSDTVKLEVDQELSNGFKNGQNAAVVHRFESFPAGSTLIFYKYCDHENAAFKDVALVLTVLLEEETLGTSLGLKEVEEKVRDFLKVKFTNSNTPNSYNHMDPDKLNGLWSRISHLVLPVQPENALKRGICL
Assay [20] concerns the target Alpha-bungarotoxin (Bungarus multicinctus) (UniProt P60615). In words: compounds binding labelled alpha-BTX control protein – biochemical, small-molecule microarray, Alexa647 label, 635/667 nm fluorescence, artefact control for SMM control protein annotation, profiling panel (AID 1117). As to conditions: alpha-BTX-A647 binding fluorescence, higher = more signal.

Sequence of Follistatin-related protein 3 (Homo sapiens) (O95633 whole entry, looked up): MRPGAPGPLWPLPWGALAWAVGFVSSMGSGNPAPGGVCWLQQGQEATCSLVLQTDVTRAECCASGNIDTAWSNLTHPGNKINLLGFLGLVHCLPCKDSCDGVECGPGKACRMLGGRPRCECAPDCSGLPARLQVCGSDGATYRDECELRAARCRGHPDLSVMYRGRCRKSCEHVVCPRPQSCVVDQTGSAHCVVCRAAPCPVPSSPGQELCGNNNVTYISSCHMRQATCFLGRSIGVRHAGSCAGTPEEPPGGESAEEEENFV
Sequence of Dickkopf-related protein 1 (Homo sapiens) (O94907 whole entry, looked up): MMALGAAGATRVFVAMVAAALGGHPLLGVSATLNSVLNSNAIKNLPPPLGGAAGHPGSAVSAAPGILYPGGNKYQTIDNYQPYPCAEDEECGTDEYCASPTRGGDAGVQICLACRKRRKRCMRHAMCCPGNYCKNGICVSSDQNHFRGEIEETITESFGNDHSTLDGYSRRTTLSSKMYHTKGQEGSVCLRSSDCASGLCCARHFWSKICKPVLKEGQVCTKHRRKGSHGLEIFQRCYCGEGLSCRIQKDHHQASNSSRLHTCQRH
Sequence of Alpha-bungarotoxin (Bungarus multicinctus) (P60615 whole entry, looked up): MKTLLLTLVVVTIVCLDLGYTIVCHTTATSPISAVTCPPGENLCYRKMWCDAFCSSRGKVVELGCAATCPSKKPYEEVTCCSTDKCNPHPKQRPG

In the case of `COCCCNC(=O)[C@@H]1c2ccccc2C(=O)N(CC23CC4CC(CC(C4)C2)C3)[C@H]1c1ccc(CO)cc1`, the composite z-score in assay [1] was 0.0881; in [2], 0.884; in [3], 0.97; in [5], 0.37; in assay [6] it was 0.623; in assay [7], 0.215. Further, the composite z-score in assay [8] is 0.296; in assay [9] it was 0.427; in assay [10], 0.911; in assay [11], 0.666; in [13], -0.191; in assay [14] it was 0.879. The composite z-score in assay [15] is 0.803; in assay [16], -0.0405; in assay [17] it was 0.778; in assay [18] it was 0.0051; in assay [19] it was 0.926; in assay [20], 0.253. Also, the z-score in assay [4] is -1.1 (inactive); in [12] it was -1.57.

Regarding `COCCOC(=O)N1C(=O)[C@@]2(c3cc(C#CC4=CCCCC4)ccc31)[C@H](C(=O)NC[C@H](O)c1ccccc1)[C@H]1C(=O)O[C@H](c3ccccc3)[C@H](c3ccccc3)N1[C@@H]2c1ccc(OCCO)cc1`, the composite z-score in [1] was 0.915; in assay [2] it was -0.18; in [3], 0.226; in assay [5], 1.29; in assay [6], 1.28; in assay [7], 0.483. The composite z-score in [8] stood at 1.37; in [9], 0.817; in assay [10] it was 0.49; in assay [11] it was 1.41; in [13] it was 0.537; in assay [14], 0.774. Also, the composite z-score in assay [15] is -0.206; in [16], 0.0115; in [17], -0.279; in assay [18] it was 0.165; in assay [19], 1; in [20], 1.28. The z-score is -0.718 (inactive) in assay [4] and -2.08 in [12].

Regarding `Cc1ccc(N2C(=O)c3ccccc3[C@](C)(C(=O)NCC(C)C)[C@@H]2c2ccc(CO)cc2)nc1`, the composite z-score is 1.78 in [1]; 0.504 in assay [2]; 0.481 in assay [3]; -0.587 in assay [5]; -0.856 in assay [6]; -0.45 in assay [7]. Further, the composite z-score was -0.775 in assay [8]; -0.29 in assay [9]; 1 in [10]; -1.1 in assay [11]; -0.337 in [13]; -0.584 in assay [14]. Also, the composite z-score in assay [15] is -1.07; in assay [16], -0.0405; in assay [17], -0.0257; in assay [18], -0.172; in assay [19], -0.367; in assay [20], -0.809. Moreover, the results for the z-score in assay [4] and in [12] were -0.237 (inactive) and 0.324, respectively.

On to `C=CCN1C(=O)[C@@]2(Cc3ccccc3)N=C(c3ccc(OCCCO)cc3)O[C@H]2c2ccccc21`, for which the composite z-score in assay [1] amounted to 1.59; in [2], 1.07; in assay [3], 1.19; in [5], 0.534; in assay [6], 0.876; in assay [7], 0.96. Besides, the composite z-score was found to be 0.956 in [8]; 0.613 in [9]; 0.965 in [10]; 0.974 in assay [11]; 0.525 in assay [13]; 0.0185 in assay [14]. For the same molecule, the composite z-score was 0.192 in [15]; -0.0814 in [16]; 0.0469 in assay [17]; 0.79 in assay [18]; 2.15 in assay [19]; 1.66 in assay [20]. In addition, the z-score is -0.298 (inactive) in assay [4] and -2.44 in assay [12].

Consider `O=C1OCC=C[C@H]2OC34C=CCN(Cc5ccccc5)C(=O)[C@H]3N(CCO)C(=O)[C@@H]4[C@@H]12` (stereo not given in full), for which the composite z-score was 1.89 in [1]; -0.227 in assay [2]; 0.679 in [3]; -1.09 in assay [5]; -1.46 in [6]; -0.435 in [7]. The composite z-score was -0.596 in assay [8]; -0.965 in [9]; 0.0484 in [10]; 0.257 in assay [11]; -0.864 in assay [13]; -0.289 in assay [14]. Moreover, the composite z-score in [15] was 0.822; in assay [16], -0.144; in assay [17] it was -0.134; in assay [18], -0.182; in assay [19] it was -0.459; in [20], -0.38. Moreover, the z-score in assay [4] is -0.632 (inactive); in assay [12], -0.877.
